RORgamma inh: qHTS for inhibitors of ROR gamma transcriptional activity. Nuclear receptor ROR-gamma (Mus musculus), P51450. actives 5.4% (n = 310,000). Drosophila S2 Gal4-RORgamma UAS-luciferase reporter, 20 h. Potency, µM (highest dose often 53.6 µM), actives largely listed as inhibitors; further: nearly all actives have a fitted effect of over 60% in size
Target sequence (P51450 whole entry, looked up, the tested form may be a part): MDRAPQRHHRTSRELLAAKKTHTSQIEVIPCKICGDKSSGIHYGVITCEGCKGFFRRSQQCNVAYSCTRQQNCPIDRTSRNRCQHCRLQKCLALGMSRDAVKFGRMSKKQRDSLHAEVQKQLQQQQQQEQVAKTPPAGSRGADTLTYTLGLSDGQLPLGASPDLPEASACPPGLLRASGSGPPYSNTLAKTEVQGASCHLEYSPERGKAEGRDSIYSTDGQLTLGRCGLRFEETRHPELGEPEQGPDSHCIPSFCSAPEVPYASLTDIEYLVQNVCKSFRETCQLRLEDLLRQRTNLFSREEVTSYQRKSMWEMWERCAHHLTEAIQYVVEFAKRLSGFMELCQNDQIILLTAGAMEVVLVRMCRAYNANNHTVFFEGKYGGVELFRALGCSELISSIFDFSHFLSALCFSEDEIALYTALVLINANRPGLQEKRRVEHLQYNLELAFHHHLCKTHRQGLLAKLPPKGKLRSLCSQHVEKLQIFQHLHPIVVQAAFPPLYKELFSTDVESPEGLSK
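Drosophila S2 cells stably expressing Gal4-DBD/mouse RORγ fusion under metallothionein promoter plus UAS-luciferase; compound 1 h, then 700 uM CuSO4 induction for 20 h at ambient temperature; inhibition read as reduced luminescence.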
TDP1 cell noCPT: qHTS for Inhibitors of human tyrosyl-DNA phosphodiesterase 1 (TDP1): qHTS in cells in absence of CPT; Potency, µM (doses to about 46.2 µM), usual class: inhibitors; actives 15% (n = 420,000); DT40 Tdp1-/- hTDP1 cells, no CPT, ATP luminescence, 48 h; further: nearly all actives have a fitted effect of over 55% in size
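Growth of hTDP1-complemented DT40 Tdp1-knockout cells is measured by ATP luminescence after at least 48 hr compound exposure at 37 °C, with DMSO substituting for the 20 nM CPT used in the parallel screen.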
LDHA inh: qHTS assay for inhibitors of human lactate dehydrogenase; purified LDHA, NADH/diaphorase-resazurin fluorescence; hits give low values; activity change, % (values are at about 110 or 230 µM); actives 0.15% (n = 480,000); in the data active means activity change below about -30%; inconclusive means mostly about -25% to -30%
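Resorufin fluorescence (ex540/em590), read at 0 and 20 min after diaphorase/resazurin addition, reports the NADH left after a 5 min room-temperature reaction of 2 nM human LDH5 with 0.06 mM NADH and 0.2 mM pyruvate.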
IL-1B inflam inh: qHTS for Inhibitors of Inflammasome Signaling: IL-1-beta AlphaLISA Primary Screen; THP-1 LPS/ATP IL-1B secretion, AlphaLISA, 16 h; hits give low values; activity change, % at 57.5 µM; actives 4.7% (n = 360,000); AID 743279, 2014; in the data active means activity change below about -50%; inconclusive means mostly about -30% to -49%
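Secreted IL-1B measured by AlphaLISA bead assay after 16 h compound exposure of THP-1 cells; compounds (final up to 57.5 uM) added 1 h before LPS (250 ng/mL) and ATP (1.25 mM) stimulation; lower signal means less secretion.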
TDP1 cell CPT: qHTS for Inhibitors of human tyrosyl-DNA phosphodiesterase 1 (TDP1): qHTS in cells in presence of CPT. chicken DT40 Tdp1-/-;hTDP1 cells + 20 nM CPT, ATP luminescence, 48 h. Potency, µM (titrated, usually from 46.2 µM), actives largely listed as inhibitors. actives 12% (n = 420,000); further: nearly all actives have a fitted effect of over 55% in size
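Chicken DT40 Tdp1-/- cells complemented with human TDP1, 400 cells/well, exposed to compounds plus 20 nM camptothecin for at least 48 h at 37 C; viability read as ATP content by CellTiter-Glo luminescence.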
VP16 counter: VP16 counterscreen qHTS for inhibitors of ROR gamma transcriptional activity; Drosophila S2 Gal4-VP16 UAS-luciferase, luminescence, 20 h; Potency, µM (highest dose often 53.6 µM), actives largely listed as inhibitors; actives 3.5% (n = 310,000);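 further: Gal4-VP16 expression switched on by copper sulfate through the metallothionein promoter; nearly all actives have a fitted effect of over 50% in size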
Numbers stand for hits; 0 = inactive; ? = inconclusive; - = no result shown; [ ] = remark or other dose. In the library only some 18% were active in any assay of this set; here they are far more common. Unless noted, the call rests on the fitted dose curve; in most records, active means well fitted curve in the direction sought with a large enough effect; inconclusive means small, poorly fitted or top-dose-only effect, or another doubt; inactive means no such curve, though single readings can be large; an effect the other way counts as inactive or inconclusive.

SMILES	RORgamma inh	TDP1 cell noCPT	LDHA inh	IL-1B inflam inh	TDP1 cell CPT	VP16 counter
CCOc1ccc2nc(NC(=O)CS(=O)(=O)c3ccc(C)cc3)sc2c1	0	16µM	0	0	0	?
S=C(Nc1ccc(Cl)cc1)N1CCCCC1	10µM	0	0	0	0	?
COc1ccc2c(C)c(CC(=O)NCCCn3ccnc3)c(=O)oc2c1C	-	-	0	-	-	-
CCN(CC(=O)Nc1ccccc1OC)C(=O)c1ccc2[nH]c3c(c2c1)CC(C)CC3 (configuration not stated)	-	?	0	0	18.4µM	-
Cc1noc(/C=C/N(C)C)c1S(=O)(=O)N1CCC(C(=O)Nc2ccc(Cl)cc2)CC1	0	0	0	0	?	0
COc1cccc(/C=C/c2ccc3cccc(O)c3n2)c1O	-	-	0	-	-	-
C=C(C)Cn1c(N2CCN(Cc3c(F)cccc3Cl)CC2)nc2c1c(=O)[nH]c(=O)n2C	-	-	0	-	-	-
CCSC1(SCC)N=C(N)C2(C#N)C(c3ccc(OC)c(OC)c3OC)C12C#N (configuration not stated)	11µM	8.2µM	0	-115	6.5µM	2.5µM
CC(=O)c1ccc(NC(=O)COC(=O)c2c3c(nc4ccccc24)/C(=C\c2cccs2)CCC3)cc1	?	16µM	0	-51	13µM	?
COc1ccccc1CN1CCSCC1	0	0	?	0	0	0
Cc1ccc(NC(=O)CSc2nc(-c3ccco3)ccc2C#N)cc1C	-	-	0	-	-	-
COc1ccc2c(CNc3ccccc3C)cc(=O)oc2c1	-	-	0	-	-	-
O=C(COc1ccc(C2CCCCC2)cc1)Nc1ccc2oc(-c3ccncc3)nc2c1	-	-	0	-	-	-
Cc1ccc2oc(C(=O)N3CCN(C(c4ccccc4)c4ccccc4)CC3)cc(=O)c2c1	-	-	0	-	-	-
CCN(CC)c1ccc(/C=C/C2=C3C=CC=CC3NC=C2)cc1 (configuration not stated)	-	14µM	0	-	?	-
O=C(N/N=C/c1ccc([N+](=O)[O-])s1)C1CCCCC1	-	-	0	-	-	-
CCCNC(=O)c1ccc(NC(=O)c2ccncc2)cc1	-	-	0	-	-	-
COc1ccccc1CNC(=O)c1cnn(-c2ccc(F)cc2F)c1C1CCN(C(=O)OC(C)(C)C)CC1	-	?	0	-	16µM	-
O=C1CCCN1CCCNCC(O)c1ccccc1 (configuration not stated)	0	0	0	0	0	0
Cc1cc(NC(=S)NC(=O)c2ccccc2)ccc1-c1cc2ccccc2oc1=O	0.4µM	2.9µM	0	0	3.3µM	0
COc1cc(NC(=O)CCc2c(C)nc3cc(-c4ccccc4)nn3c2C)cc(OC)c1OC	-	21µM	0	-	?	-
COc1cccc(/C=N/Nc2nnc(C)n2N)c1O	2.24µM	20.6µM	0	0	?	3.16µM
COc1ccc(CNC(=S)Nc2cccc(OC)c2)cc1	17.8µM	0	0	0	0	12.6µM
Cc1ccccc1NS(=O)(=O)c1ccc2[nH]cc(C(=O)N(C)Cc3ccco3)c(=O)c2c1	0	0	0	0	0	0
O=C(NC(=S)Nc1ccccn1)c1ccc([N+](=O)[O-])cc1	5µM	0	?	0	0	11µM
SMILES	RORgamma inh	TDP1 cell noCPT	LDHA inh	IL-1B inflam inh	TDP1 cell CPT	VP16 counter
CC(C)C(NC(=O)c1ccc(C(C)(C)C)cc1)C(=O)OCC(=O)N1CCCC1 (configuration not stated)	-	-	0	-	-	-
COc1cc(NC(=S)NCCCO)c(OC)cc1Cl	0	0	0	0	0	0
CC(C)(C)c1cc(C=NCc2ccccc2)cc(C(C)(C)C)c1O	-	-	0	-	-	-
COc1cc(NC(=O)c2cnc(NCc3ccccc3)nc2C)cc(OC)c1OC	0	?	0	0	?	0
Cc1[nH]c2ccc(-c3n[nH]c(=S)n3-c3ccc(Br)cc3)cc2c1C	7.94µM	0	0	0	?	0
CC(=O)c1ccc(S(=O)(=O)Nc2cccc(-c3ccc4nncn4n3)c2)cc1	0	0	0	0	0	0
Cc1ccccc1Nc1cc(C(=O)NCC2CCCO2)c2ccccc2n1 (configuration not stated)	0	?	0	0	18.4µM	0
CCOC(=O)C1CCCN(C(=O)c2ccc(-c3ccc([N+](=O)[O-])cc3)o2)C1 (configuration not stated)	-	11.6µM	0	0	11.6µM	-
Cc1ccc(NC(=O)C2CCN(S(=O)(=O)c3c(C)noc3/C=C/c3ccco3)CC2)cc1C	-	13µM	0	-	?	-
CN(C)S(=O)(=O)n1cc(/C=C(\NC(=O)c2ccccc2)C(=O)N2CCCCC2)c2ccccc21	-	18.4µM	0	0	23.1µM	-
CCOC(=O)c1nc(C)nc(Sc2n[nH]c(-c3ccc(C(C)(C)C)cc3)n2)c1C	0	18µM	0	0	?	0
COc1ccccc1NC(=O)CCSCCC(=O)Nc1ccccc1OC	0	?	0	0	0	0
Cc1cc(C(=O)CCC(=O)N(C)CC(=O)Nc2c(Cl)cccc2Cl)c(C)s1	-	12µM	0	0	0	-
C/C(CC(=O)NC12CC3CC(CC(C3)C1)C2)=N\NC(=O)c1cnccn1	12.6µM	0	0	0	0	?
CCOC(=O)CSc1nc2c(c(=O)[nH]c(=O)n2C)n1Cc1ccc(Cl)cc1	-	-	0	-	-	-
CC(NC(=O)c1cccc(S(=O)(=O)N(C)c2ccccc2)c1)c1cccnc1 (configuration not stated)	-	18.4µM	0	0	18.4µM	-
Cc1ccc(CNC(=O)CSc2nc3n[nH]c(C)c3c(=N)n2-c2cccc(C)c2)cc1	0	9.2µM	0	0	13µM	0
CCCn1c(=O)c2sccc2n2c(CCCC(=O)N3CCN(c4ccccc4)CC3)nnc12	-	16µM	0	-	?	-
O=c1nc(N/N=C/c2ccccn2)cn[nH]1	?	5.2µM	0	0	5.2µM	0
O=[N+]([O-])c1ccc(N2CCCC2)cc1NCc1ccccc1	0	?	0	0	0	0
Cc1ccccc1OCCNc1cc(N2CCCCC2)ccc1[N+](=O)[O-]	?	?	0	0	21µM	0
COc1ccccc1CN1CCCCCC1	0	18µM	0	0	?	0
COc1cccc(CNC(=O)C2CCN(C(=O)c3cnn(-c4ccccc4)c3-n3cccc3)CC2)c1	-	?	0	-	?	-
CCc1ccc(N(CC)C(=O)c2ccc3c(=O)n4c(nc3c2)CCCCC4)cc1	-	16.4µM	0	-	?	-
COc1ccc(CC(=O)Nc2nnc(-c3cccc([N+](=O)[O-])c3)s2)cc1	0	0	0	0	0	0
CCN1CCN(c2ccc(S(=O)(=O)N3CCCCC3)cc2NC(=O)COc2ccc(Cl)c(C)c2)CC1	0.1µM	13µM	0	0	16µM	0
Cc1cc(NC(=O)Nc2nc3c(s2)CCCCCC3)ccc1Br	-	18µM	0	-	21µM	-
COC(=O)C1=CN(c2cccc(OCc3ccccc3)c2)C(N)=C(C#N)C1c1cccc(OC)c1OC (configuration not stated)	-	14.6µM	0	0	14.6µM	-
O=S(=O)(c1ccc2c(c1)OCCO2)c1nc(-c2ccco2)oc1NC1CC1	-	-	0	-	-	-

Screens (PubChem)
